High-throughput results from PubChem BioAssay.
A selection: hits, their analogues and other compounds. The true share with any hit is near 3.2%.
Bim-Mcl-1: inhibitors of Bim peptide binding to Mcl-1, primary screen, biochemical, bead-based flow cytometry, multiplex. Bim peptide-Mcl-1 binding. inhibition, % at 10 µM. 0.1% of 190,000 active; in the data active means inhibition above about 40%;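 further: 0% = no compound tracer wells and 100% = peptide blocker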
Target sequence (Q07820 whole entry, looked up): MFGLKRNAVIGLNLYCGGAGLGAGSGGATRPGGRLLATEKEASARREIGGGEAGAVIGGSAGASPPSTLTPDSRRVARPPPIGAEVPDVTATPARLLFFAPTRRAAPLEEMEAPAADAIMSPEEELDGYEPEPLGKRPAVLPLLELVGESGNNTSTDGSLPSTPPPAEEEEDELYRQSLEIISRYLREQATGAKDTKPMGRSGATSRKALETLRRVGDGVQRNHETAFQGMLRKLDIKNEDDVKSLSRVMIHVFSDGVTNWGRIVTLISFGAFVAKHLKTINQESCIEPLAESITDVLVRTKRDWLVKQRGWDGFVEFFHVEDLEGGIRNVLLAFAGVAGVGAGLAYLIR
Mcl1-Bid inh: Mcl-1/Bid binding inhibitors, primary screen, biochemical, TR-FRET, 1536-well; Induced myeloid leukemia cell differentiation protein Mcl-1 (Homo sapiens), Q07820; TR-FRET Mcl-1/Bid-Dy647 peptide binding; inhibition, % at 21.7 µM; 0.97% of 220,000 active; AID 1021, 2008;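 active means compounds that cut the binding signal by more than half at the single screening dose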;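 further: His-tagged Mcl-1 with europium anti-His antibody binding Bid BH3 peptide; 0% = Mcl-1 plus peptide wells and 100% = peptide-only wells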
14-3-3 Bad PPI: inhibitors of 14-3-3 zeta/Bad binding, primary screen, biochemical, TR-FRET, bovine 14-3-3 zeta. 14-3-3 protein zeta/delta (Bos taurus), P63103. TR-FRET 14-3-3zeta/Dy647-pBad peptide displacement, 1 h. inhibition, % at 21.7 µM. 0.71% of 220,000 active;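 active means inhibition above about 70%, limit read from the data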;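 further: 0% = full 14-3-3 plus peptide FRET controls and 100% = background without 14-3-3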
Target sequence (P63103 whole entry, looked up): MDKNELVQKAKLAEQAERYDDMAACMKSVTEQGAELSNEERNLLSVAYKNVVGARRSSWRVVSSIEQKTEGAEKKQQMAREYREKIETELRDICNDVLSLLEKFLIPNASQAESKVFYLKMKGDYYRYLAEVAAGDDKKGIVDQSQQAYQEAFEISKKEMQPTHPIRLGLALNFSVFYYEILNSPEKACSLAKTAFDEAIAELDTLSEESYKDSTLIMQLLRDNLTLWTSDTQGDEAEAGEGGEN
NCF1 inh: p47phox/p22phox peptide binding inhibitors, primary screen, biochemical, uHTS, NADPH oxidase regulatory subunit; fluorescence polarization, 2 h; inhibition, % at 24.7 µM; Neutrophil cytosol factor 1 (Homo sapiens), P14598; 0.53% of 220,000 active;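 active means inhibition above about 30%, limit read from the data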;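 further: 0% = p47phox with labelled peptide and 100% = labelled peptide alone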
Mcl1-Noxa inh: Mcl-1/Noxa binding inhibitors, primary screen, biochemical, TR-FRET, 1536-well. Induced myeloid leukemia cell differentiation protein Mcl-1 (Homo sapiens), Q07820. TR-FRET Mcl-1/Noxa peptide binding, 2 h. inhibition, % at 21.7 µM. 1.5% of 220,000 active;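 active means compounds that cut the protein-peptide binding signal by more than 50% relative to plate controls in a single-dose test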;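 further: His-tagged Mcl-1 with rhodamine Noxa BH3 peptide and terbium anti-His antibody; 0% = Mcl-1 plus Noxa peptide wells and 100% = peptide-only wells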
Starred values were filed as active, the others as inactive; nt = no result shown; ! = not active in a repeat; [ ] = remark or other dose.

SMILES	Bim-Mcl-1	Mcl1-Bid inh	14-3-3 Bad PPI	NCF1 inh	Mcl1-Noxa inh
CCOC(=O)c1c(C)oc2c1c(C=NCc1ccccn1)c(O)c1ccccc12	0	-28	12	-10	1
COc1cccc(-c2cc(C(=O)Nc3nc4ccccc4s3)c3ccccc3n2)c1	-2	-1	1	-54	-5
CC1CCC(C(C)C)C2=C1C(C#N)(C#N)C(C#N)(C#N)C(c1ccccc1)N2 (centres undefined)	0	-36	8	-2	56*
Cc1ccc(N2C(=O)c3n[nH]c(C)c3C2c2ccccn2)cc1 (centres undefined)	1	-18	-6	73*	3
CCOc1ccccc1NC1=C(Cl)C(=O)N(c2ccccc2)C1=O	-3	-27	-12	6	16
Cc1cc(C)c(NC(=O)CS(=O)CC(=O)Nc2ccc(F)cc2F)c(C)c1 (centres undefined)	nt	-14	1	-9	-11
Cc1[nH]c2ccccc2c1C(=O)C(=O)NCCc1ccc(S(N)(=O)=O)cc1	-2	-13	-1	-11	-15
Oc1c(CN2CCOCC2)cc(-c2ccccc2)cc1CN1CCOCC1	-1	-31	-6	-2	15
O=c1/c(=C\c2ccc(O)cc2)sc2nc(-c3ccccc3)c(-c3ccccc3)n12	nt	-16	-2	-34	14
Cc1cccc(NC(=O)CCC(=O)Nc2nnc(C(F)(F)F)s2)c1	nt	-25	-11	-3	-1
Cn1c2c(c(=O)n(C)c1=O)C(NS(=O)(=O)c1ccc(Cl)cc1)(C(F)(F)F)C(=O)N2 (centres undefined)	1	-107	10	-12	53*
CN(C)CCN(Cc1ccc(Cl)cc1)c1ccccn1	-1	1	2	1	61*
CCCc1cc(SCC(=O)Nc2c(C)n(C)n(-c3ccccc3)c2=O)n2c(nc3ccccc32)c1C#N	2	66*	65	10	-50
O=C(CSc1ccc(-c2ccccn2)nn1)N1CCCC1	1	-31	-16	-1	0
CC(=O)c1cc(CN2CCN(C(C)C)C(CCO)C2)cs1 (centres undefined)	-1	-25	-5	-8	-10
Cc1cc(C)c2[nH]c(=O)c(=O)[nH]c2c1	-1	3	6	-7	9
COC(=O)c1cc(NC2c3ncccc3C(=O)N2Cc2ccccc2)cc(C(=O)OC)c1 (centres undefined)	1	10	4	15	9
CCOC(=O)c1c(C)c(C(=O)Nc2ccc(N(C)C)cc2)c(C)n1CC	3	-12	13	8	56*
Nc1ccccc1-c1nnc(-c2ccc(-c3ccccc3)cc2)o1	0	-32	nt	58*	-8
CCCOC(=O)c1cc(-c2ccc(C=O)o2)ccc1Cl	-5	-17	0	-14	10
Cc1ccc(CNC(=O)CSc2ccsc2[N+](=O)[O-])cc1	0	-16	-12	-8	15
CC(=O)c1c(C)nc2ccc(Br)cc2c1C(=O)O	0	5	-2	-15	29
Cc1nn(Cc2ccccc2)c(C)c1NC(=O)CSc1nc2c(c(C(F)(F)F)n1)CCc1ccccc1-2	3	64*	33	42*	-15
COC(=O)[C@H](CCSC)NC(=O)Nc1cccc(Br)c1	nt	-18	-4	-8	7
c1ccc2[nH]c(-c3ccncc3)nc2c1	1	-47	2	30*!	5
SMILES	Bim-Mcl-1	Mcl1-Bid inh	14-3-3 Bad PPI	NCF1 inh	Mcl1-Noxa inh
COc1ccc(C(=O)Nc2cccc(-c3cc4ccccc4oc3=O)c2)cc1[N+](=O)[O-]	-1	87*	75*[fluorescence artefact?]	32*	56*
O=C(/C=C/c1cccc(Br)c1)NCc1ccncc1	2	-15	-14	-8	0
COc1cc(/C=C2/C(=O)NN(c3cccc(C)c3)C2=O)cc([N+](=O)[O-])c1O	2	-45	22	-27	49
O=C(NCCCO)c1ccc2nc(-c3ccco3)c(-c3ccco3)nc2c1	18	-19	10	-3	91*
CCN(c1ccc(NC(=O)CN2C(=O)NC3(CCOc4ccccc43)C2=O)cc1)C(C)C (centres undefined)	-2	12	2	-5	66*
COc1cccc(-c2c(C#N)c(N)nc3c2c(=O)nc2sccn23)c1	12	-3	-2	-9	7
Cc1c(Cc2ccccc2)c(NCCN(C)C)n2c(nc3ccccc32)c1C#N	nt	-19	-4	-9	79*
Cc1ccc(NC(=O)CN(C)C(=O)COc2cccc3cccnc23)cc1	-2	-49	-21	0	-1
CCOC(=O)c1c(NC(=O)CSc2nnc(C)o2)sc(C)c1C	nt	-14	10	1	-8
Nc1ccc(C(=O)N/N=C\c2cc(N=Nc3cccc4ccccc34)ccc2O)cc1	0	65*	77*[fluorescence artefact?]	-69	nt
O=C1NC(=Nc2ccccc2)S/C1=C\C=C\c1ccco1	-6	42	11	-54	112*
CC(C)CCN(C(=S)Nc1cccc(F)c1)C1CCN(C(C)C)CC1	0	-17	6	nt	-12
COc1ccc(C(c2c(O)cc(C)oc2=O)c2c(O)cc(C)oc2=O)cc1	0	20	8	-11	76*
Cc1cc(NC(=O)CSc2nc(-c3ccc(F)cc3)cs2)no1	1	-41	nt	2	86*
CCOC(=O)c1sc2nc3c(SCCC(=O)O)cc(C(=O)c4cc(OC)ccc4O)cn3c(=O)c2c1C	0	85*	64	-17	87*
NS(=O)(=O)c1ccc(-c2ccc(C=O)o2)cc1	2	-16	-4	-2	5
Cc1cccc(C(=O)Nc2ccnc(-c3cccnc3)n2)c1	-2	91*	-15	-24	6
C#CCOCCOCCOCCNc1nc(N2CCN(C(=O)[C@H](C)n3cc(CCCN=C(N)N)nn3)CC2)nc(N2CCN(C(=O)[C@H](Cc3ccc(O)cc3)n3cc(CCO)nn3)CC2)n1	-2	48	78*	13	34
Cc1ccc(-n2nc(-c3cccnc3)cc2C(=O)N2CCOCC2)c(C)c1	-1	-18	-12	-7	9
CCOc1ccc(S(=O)(=O)Nc2ccccc2SC)cc1	-1	-21	-4	-4	-1
CC(C)c1ccc(CN2CCC(C(=O)NCc3cccnc3)CC2)cc1	1	43	74*	-1	31
CCCCNC(=O)c1ccc2nc(-c3ccco3)c(-c3ccco3)nc2c1	3	-5	1	-5	93*
Cc1cc(NS(=O)(=O)c2ccc(NC(NC(=O)C(C(F)(F)F)C(F)(F)F)(C(F)(F)F)C(F)(F)F)cc2)no1	1	71*	48	0	40
CCCNC(=O)Nc1cc(OCC)c(N2CCOCC2)cc1OCC	0	-6	-9	-4	-1
Cc1cc(N2CCOCC2)ccc1/C=C1/SC(=O)NC1=O	0	-49	-7	-17	6
Cc1nc2ccccn2c1-c1ccnc(=S)[nH]1	nt	-30	-4	-11	57*
O=[N+]([O-])c1ccc(Cl)c2c1C1C=CCC1C(c1ccccn1)N2 (centres undefined)	2	-49	-11	0	-3
